# Source: PubChem BioAssay AID720517 (National Center for Advancing Translational Sciences (NCATS), 2013)
# Inconclusive results are not listed. Calls of active or inactive are those of the source. The call rests on the fitted dose curve; in most records, active means well fitted activation curve with a large enough effect; inconclusive means small, poorly fitted or top-dose-only effect; inactive means flat fitted curve, though single readings scatter.
# Test: qHTS for Inhibitors of Cell Surface uPA Generation: FP59 Counterscreen for Cherry-picked Compounds; further: 0% is about no effect
# Details: FP59 anthrax toxin cytotoxicity counterscreen, cells; series mostly up to 115 µM; activity (protection from FP59): at the top concentration
row,Compound,activity (protection from FP59)
1,O=C(Nc1c(C(=O)O)oc2ccc(Br)cc12)c1ccccc1,-0.512% (inactive)
2,CC(C)NC(=O)CN1CCC(c2nc3ccccc3[nH]2)CC1,-1.44% (inactive)
3,O=[N+]([O-])c1cccc2c(N3CCOCC3)ccnc12,-0.897% (inactive)
4,Brc1ccsc1/C=N/Nc1ccccc1,0.415% (inactive)
5,O=C(NNC(=O)c1cccc(-n2cccc2)c1)c1ccc(F)cc1,-1.28% (inactive)
6,COc1ccc2c(c1)c1nnc(SCC(=O)Nc3ccccc3F)nc1n2C,-0.912% (inactive)
7,CCOc1cc(C)c(S(=O)(=O)N2CCCCC2)cc1C,-0.954% (inactive)
8,O=C(NCC1CCCO1)c1ccc(NC(=O)c2ccc([N+](=O)[O-])cc2)cc1 (stereo unspecified),-1.25% (inactive)
9,COc1ccc(C2=C/C(=C\c3ccccc3OC(C)=O)C(=O)O2)cc1,3.33% (inactive)
10,CC(=O)NCCc1cnc[nH]1,-1.32% (inactive)
11,CCCC1=NN(C(=O)Cc2ccc(OC)cc2)C(O)(C(F)(F)F)C1 (stereo unspecified),-1.35% (inactive)
12,COc1ccc2nc3c(cc2c1)c(NC(=O)C1CCCO1)nn3CC(C)C (stereo unspecified),-1.28% (inactive)
13,COc1ccc(NC(=O)/C(N=Nc2cc(S(=O)(=O)Nc3ccc(OC)cc3)ccc2OC)=C(\C)O)cc1,-1.19% (inactive)
14,COc1ccc(NC(=O)CCNS(=O)(=O)c2ccccc2F)cc1S(=O)(=O)N1CCOCC1,-1.16% (inactive)
15,COc1ccc(-n2nnnc2SCC(=O)Nc2nnc(C)s2)cc1,-1.43% (inactive)
16,Cc1cccc(N2C(=O)c3cccc(Oc4ccc(Cl)cc4)c3C2=O)c1,-0.698% (inactive)
17,COc1ccc(C(=O)NC(C)c2cnn(-c3ccccn3)c2C)o1 (stereo unspecified),-1.07% (inactive)
18,COc1ccccc1NC(=O)Cn1ncc2c1-c1ccccc1OC2,-1.3% (inactive)
19,CNC(=S)N1C2CCCC1CC(NC(=O)c1ccc(F)cc1)C2 (stereo unspecified),-1.37% (inactive)
20,O=C(O)c1ccc(-n2nnnc2SCc2cccc(Br)c2)cc1,-1.51% (inactive)
21,Cc1cc(C)n2c(SCC#N)nnc2n1,-0.579% (inactive)
